Test results from ChEMBL document CHEMBL3988442, “University of Dundee, Small-Polar-MMV Screening Library” (2021).
In all, about 48,000 compounds went through this assay and about 13,000 (27%) showed an effect of 50% or more. The list shows a part of the results.

The compounds below were run on Wolbachia pipientis (assay: Anti-Wolbachia Cell-Based Screen). Conditions: 5 µM.
Format: functional
Set-up: scale not given: in the data most compounds retested in dose-response had high values

| SMILES | Percent Effect |
| --- | --- |
| CNc1ccnc(N2C[C@@H]3CC[C@H](C2)N(CCOC)C3=O)n1 | -5.532% |
| N#Cc1ccc(CS(=O)(=O)NC(=O)c2ccc3c(c2)COC3)cc1 | -4.05% |
| CCN(Cc1cc(Cl)ccc1OC)Cc1nccn1C | -15.12% |
| c1cc(CN2CCCn3nnc(COCC4CC4)c3C2)ccn1 | -2.908% |
| O=C(c1cn(CCN2CCCCC2)nn1)N1CCCO1 | -7.456% |
| Cc1oc(-c2nc(C#N)c(N(C)C)o2)cc1S(=O)(=O)N1CCCC1 | 17.91% |
| O=C(NC1CCCN(c2ccc(OC(F)F)cc2)C1)c1cnc[nH]1 (stereo not given) | -8.702% |
| O=C(c1ccc(C(F)(F)F)cc1)N1C[C@@H](CN2CCCCC2)[C@@H](CO)C1 | -17.56% |
| CCSCCC(C)N(C)C(=O)c1ccc2nncn2c1 (stereo not given) | 5.422% |
| O=c1oc(-c2ccc(F)cc2)nn1CCc1ccncc1 | -21.89% |
| CC(NS(=O)(=O)N(C)C)c1cccc(-n2cccn2)c1 (stereo not given) | -7.408% |
| CC[C@@H]1N(Cc2ccc(F)cc2)CCC[C@]12CCC(=O)N2C.O=C(O)C(F)(F)F | 88.6% |
| Cc1ccsc1CNC(=O)CC1CN(C(=O)OC(C)(C)C)C1 | -25.18% |
| CC(NC(=O)Nc1cc(F)ccc1N1CCCCC1)c1nncn1C (stereo not given) | -5.475% |
| COc1cc(C)cc(C(C(=O)O)N(C)Cc2ccon2)c1OC (stereo not given) | -2.337% |
| COCC1c2c(cnn2C)CCN1C(=O)c1cccn1C.O=C(O)C(F)(F)F (stereo not given) | 106% |
| Cc1nc(CCCNC(=O)c2c(F)cc(F)cc2F)n[nH]1 | 108.5% |
| O=C(NCC1(O)CCC1)c1cccc(-n2cccn2)c1 | 119.5% |
| NC(=O)C1CCN(c2nccc(-c3c[nH]nc3C3CCCCC3)n2)CC1 | 81.82% |
| O=C(Cc1cccnc1)N1CCC2(CC1)CCN(C1CCOCC1)C2.O=C(O)C(F)(F)F.O=C(O)C(F)(F)F | -0.7381% |
| Cc1cnn(C2CCCN(C(=O)CCc3ccncc3)C2)c1 (stereo not given) | 119.7% |
| COCCN(C)C[C@@H]1CN(C(=O)c2ccoc2)C[C@@H]1CO | -5.57% |

| SMILES | Percent Effect |
| --- | --- |
| O=C(c1cccnc1-n1cncn1)N1CCN(C2CCCC2)CC1 | 9.271% |
| O=C(c1cnc(-c2ccccn2)s1)N1CCCC1Cn1cccn1 (stereo not given) | 117.3% |
| CS(=O)(=O)N1C[C@@H]2CC[C@H](C1)N(C(=O)Cn1nc3ccccc3n1)C2 | 3.871% |
| O=C(NCC1CC1)C1=NOC2(CCN(Cc3ccc(Cl)c(F)c3)C2)C1 (stereo not given) | 0.8389% |
| Cc1ccc(CN2CCC3(CC2)CN(C(=O)c2cnccn2)CCO3)o1.O=C(O)C(F)(F)F | 98.59% |
| CC1(C)CCN1C(=O)c1cc(F)cc2[nH]cnc12 | 96.75% |
| CC(=O)NC1CCN(c2cc(C3CCNCC3)nc(C)n2)C1 (stereo not given) | -6.629% |
| Clc1ccccc1C1(c2ccnc(-c3ccncc3)n2)CCNCC1 | -9.027% |
| C=C(C)COc1cccc(C(=O)N2CCC3(CCOCC3)CC2)c1 | 0.8095% |
| Cc1ccc(=O)n(Cc2nc(C(C)OCC(C)C)no2)n1 (stereo not given) | -10.1% |
| CCN(CC)Cc1nc2c(o1)CN(S(=O)(=O)c1cccs1)C2.O=C(O)C(F)(F)F | 103.4% |
| Cc1nc(CN2CCCC(c3cc(C(N)=O)[nH]n3)C2)oc1C (stereo not given) | 110.2% |
| CC(C)CCN1CCc2cc(C(=O)N(C)C)c(NCC3CC3)nc2CC1.O=C(O)C(F)(F)F.O=C(O)C(F)(F)F | 98.43% |
| CC(C)N(C)[C@@H]1CCN(Cc2ccoc2)[C@H]1Cc1ccccc1 | -14.75% |
| CNC(=O)NC(=O)CNc1cc(C(=O)OC)cc(C(F)(F)F)c1 | 1.326% |
| Cc1noc(C)c1CC(=O)NCCN1CCN(S(C)(=O)=O)CC1 | -3.578% |
| O=C(c1ccnnc1)N1CC[C@@H](O)[C@@H]1Cc1ccccc1 | 101.5% |
| CC1c2cc(F)ccc2CCN1CCCS(=O)(=O)C(C)C (stereo not given) | -15.92% |
| Cn1ccc(C(=O)NC2CCC23CCN(Cc2nccs2)CC3)c1 (stereo not given) | 125.2% |
| CCC(CO)N(Cc1ccccn1)Cc1c[nH]nc1-c1ccc(F)cc1 (stereo not given) | -3.197% |
| COC(=O)c1cccc(OCCn2nc(-c3cccs3)oc2=O)c1 | 2.853% |
| CC1(C)CC(C(=O)N2CCC3(CCC(=O)N(C4CC4)C3)CC2)CCO1 (stereo not given) | -18.18% |

| SMILES | Percent Effect |
| --- | --- |
| CCNC(=O)[C@@H]1C[C@@H](N)CN1C(=O)CCc1ccc(C)c(C)c1 | -3.444% |
| CCn1nc(CNC(=O)C2CCCN(C(=O)COC)C2)c2ccccc21 (stereo not given) | -19.96% |
| CNS(=O)(=O)Cc1ccc(CNC(=O)Nc2cccnc2)cc1 | -4.432% |
| c1cnnc(-c2noc(COCC3CCCO3)n2)c1 (stereo not given) | -7.3% |
| CN(C)S(=O)(=O)N(C)C(c1cccnc1)c1ccc(F)c(F)c1 (stereo not given) | 6.924% |
| Cn1ncnc1NS(=O)(=O)c1ccc(F)cc1Cl | -0.8831% |
| CC(C)n1ccnc1CNC(=O)c1cccc(CCC(C)(C)O)c1 | 1.765% |
| O=C(Nc1ccccc1)C1CN(Cc2ccsc2)CC12CCOCC2.O=C(O)C(F)(F)F (stereo not given) | 4.234% |
| CN(C(=O)c1ccncc1)c1ccccc1S(C)(=O)=O | 8.968% |
| Cc1nc(C(C)C)cc(N2CCC3(CCC(=O)N(CC4CC4)C3)CC2)n1 | 0.1735% |
| OC[C@@H](O)CN(CCC(F)(F)F)c1ncc(Cl)cn1 | -0.8071% |
| CN(C)c1ccc(C(=O)N2CCCC2c2ccc(Cl)cc2)cc1 (stereo not given) | 5.929% |
| CCn1nccc1S(=O)(=O)N1CCC2(CCCN(C(C)C)C2=O)C1 (stereo not given) | -32.08% |
| Cc1n[nH]c(C2CN(C(=O)c3ccoc3C)CCO2)n1 (stereo not given) | -42.67% |
| CCC(CC)C(=O)N1CCN(C)c2ncccc2C1 | -0.9461% |
| COC(=O)CCN(CC1CCOC1)C1CC1 (stereo not given) | -6.747% |
| CCN(CC(C)C#N)C(=O)CNc1cc(Cl)ccc1C(N)=O (stereo not given) | 109.4% |
| Cc1cccc(CNC[C@H]2COCc3nc4cccnc4n32)n1 | -11.24% |
| Oc1cc(CN2CCC(O)(Cn3ccnc3)CC2)nc2c(Cl)cccc12 | -8.472% |
| Cc1ccc(S(=O)(=O)N2CC[C@@H](O)C2)c(F)c1 | -13.3% |
| CCS(=O)(=O)N1CCc2ccc(NC(=O)Nc3cccc(SC)c3)cc21 | 9.677% |
